Measured values published in PubChem BioAssay AID493033 (ICCB-Longwood Screening Facility, Harvard Medical School, 2011).
Among all 100,000 compounds or so, about 930 (0.93%) were called active. No stated cut-off is given here; in the data, active means inhibition mostly above about 56% (no sharp cut-off); inactive means mostly below about 77%. Shown is part of a subset that was picked to be rich in actives.

The compounds below were run against Salicylate synthase (Mycobacterium tuberculosis (strain CDC 1551 / Oshkosh)) (UniProt P9WFX0) (assay: MbtI salicylate synthase inhibitors, primary screen, biochemical, fluorescence intensity (AID 493033)). Conditions: purified MbtI enzyme, fluorescence intensity read-out, active compounds read high, concentration not given here.
Chain of Salicylate synthase (Mycobacterium tuberculosis (strain CDC 1551 / Oshkosh)) (P9WFX0 whole entry, looked up): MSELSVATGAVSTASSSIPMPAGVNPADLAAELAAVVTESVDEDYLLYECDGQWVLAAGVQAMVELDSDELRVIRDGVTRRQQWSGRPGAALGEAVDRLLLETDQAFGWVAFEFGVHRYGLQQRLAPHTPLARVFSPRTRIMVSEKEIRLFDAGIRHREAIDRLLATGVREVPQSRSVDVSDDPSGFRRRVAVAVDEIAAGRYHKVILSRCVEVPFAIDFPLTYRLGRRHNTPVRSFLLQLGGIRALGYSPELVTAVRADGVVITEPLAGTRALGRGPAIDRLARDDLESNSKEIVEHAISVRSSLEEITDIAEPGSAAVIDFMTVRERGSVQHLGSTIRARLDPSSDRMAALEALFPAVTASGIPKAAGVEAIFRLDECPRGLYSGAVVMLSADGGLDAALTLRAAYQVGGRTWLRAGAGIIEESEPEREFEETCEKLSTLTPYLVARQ

SMILES	inhibition
COc1cc(/C=C/C(=O)N2CCc3ccccc3C2)cc(OC)c1OC	-28.7% (inactive)
CC1=C(C(=O)Nc2cccc(C(F)(F)F)c2)C(c2ccc3c(c2)OCO3)NC(=O)N1 (stereo not given)	5.1% (inactive)
C=CCn1c(SCC(=O)c2ccc(N(C)S(C)(=O)=O)cc2)nnc1C1CCCCC1	0.8% (inactive)
O=C1c2ccccc2C(=O)N1CNc1ccccc1C1CC1	-16.8% (inactive)
CCc1nc(NCCO)c(C#N)c2c1CCCC2	-125% (inactive)
O=C(Nc1cccc(Br)c1)C1CC(=O)N(C2CCCC2)C1 (stereo not given)	-4.55% (inactive)
CCOc1ccc2c(c1)sc1nc(=O)n(-c3ccccc3)c(=O)n12	3.85% (inactive)
COc1ccccc1C(=O)Nc1ccccc1N1CCN(C)CC1	-4.85% (inactive)
CC(C)Cn1c(SCc2nnc(-c3ccccc3)o2)nnc1-c1ccccc1F	-1.55% (inactive)
COc1ccc(-c2nc(CS(=O)(=O)c3ccc(F)cc3)no2)cc1OC	-17% (inactive)
CC(C)NC(=O)CSc1nc(-c2ccccc2)cn1N	11.2% (inactive)
CCN(CC)c1ccc(-n2nc3cc(C)c(NC(C)=O)cc3n2)cc1	88.6% (inactive)
O=c1ccc(-c2ccc(S(=O)(=O)Nc3ccccc3)o2)n[nH]1	1.95% (inactive)
Cc1ccc(Cl)cc1N1CCN(C(=O)/C=C/c2ccc(S(=O)(=O)NCc3ccco3)cc2)CC1	5.7% (inactive)
COc1ccc(OC)c(NC(=O)CCN2CCC(C)CC2)c1	-19.2% (inactive)
CCOC(=O)c1c(N)sc2c1CCCS2	70.4% (active)
COc1ccc(OCCCC(=O)NNc2ccccc2)cc1	-1.15% (inactive)
CC(OC(=O)c1ccccc1NS(=O)(=O)c1ccc2[nH]c(=O)[nH]c2c1)C(=O)N1CCCCC1 (stereo not given)	-42.9% (inactive)
O=C1NC(=S)N(c2ccc(Br)cc2)C(=O)/C1=C/c1ccsc1	55.9% (active)
CC(C)c1n[nH]c(=S)n1N	96.5% (active)
Cc1ccc(NC(=O)COC(=O)C2CCC2)cc1Cl	-5.6% (inactive)
CNC(=O)c1cc2c(n(-c3ccccc3)c1=O)CC(C)(C)CC2=O	72.9% (inactive)

SMILES	inhibition
Cn1ncc2c(NCc3cccnc3)ncnc21	0.9% (inactive)
S=c1[nH]nc(NCCc2ccccc2)s1	86.7% (inactive)
NS(=O)(=O)c1ccc(CCNC(=O)CN2CC(=O)Nc3ccccc32)cc1	14.2% (inactive)
O=C(CSc1ccccc1)Nc1ccc(NC(=O)c2ccco2)cc1	9.65% (inactive)
COCCCn1cc(C(=O)c2cc(F)ccc2O)cc(C#N)c1=O	0.95% (inactive)
NCCc1ccc(Cl)cc1	-11.3% (inactive)
Cc1ccccc1NC(=O)NC(=O)CC#N	-2.55% (inactive)
O=C(O)Cc1cn(-c2ccccc2)nc1-c1cccs1	-32.5% (inactive)
S=C(c1ccc(-c2ccccc2)o1)N1CCCCC1	102% (active)
COC(=O)c1ccc(C(=O)Nc2cc(Cl)ccc2Cl)cc1N	-179% (inactive)
COc1ccccc1-c1nnc(Cc2ccc(F)cc2Cl)o1	-4.2% (inactive)
Cc1noc(C)c1C(=O)c1c(C)[nH]n(-c2ccccc2)c1=O	3.5% (inactive)
COc1cccc(CN(C)C(=O)/C=C/c2ccco2)c1OC	9.5% (inactive)
C=C(C)CNC(=S)NN	98.5% (active)
O=C(c1ccc(Cl)cc1)N1CCCC1	-5.1% (inactive)
CCOC(=O)c1cc(S(=O)(=O)NC2CCCc3ccccc32)cn1C (stereo not given)	-4.15% (inactive)
OC1CCN(C(=S)Nc2ccccc2)CC1	-8.65% (inactive)
Cc1nc2cccc[n+]2c(-c2ccccc2)c1C	-10.6% (inactive)
CCSc1nnc(SCC(=O)N2CC(=O)Nc3ccccc32)s1	12.2% (inactive)
O=C1CN(C(=O)C2COc3ccccc3O2)c2ccccc2N1 (stereo not given)	-23.2% (inactive)
O=c1[nH][nH]c(=O)c2cc(N3CCCC3)ccc12	-10.9% (inactive)
NC(=S)CC(=O)NCc1ccccc1	65.2% (inactive)

SMILES	inhibition
CNC(=O)Cc1nnc(-c2ccc(C)cc2)o1	-6.1% (inactive)
COc1ccc(C2Nn3c(C)nnc3SC2C(=O)N2CCCC2)cc1 (stereo not given)	-6.35% (inactive)
Cc1ccc(-n2c(SC(C)C(=O)NC(N)=O)nc3ccccc32)cc1 (stereo not given)	-6.15% (inactive)
NC(=O)c1nnc(Cc2ccc(Cl)cc2)o1	-6.1% (inactive)
Cc1cccc(NC(=O)CCn2c(=O)oc3ccccc32)c1	3% (inactive)
CC1(C)CC(=O)C(Sc2ccc(Cl)cc2)=C(N2CCOCC2)C1	4.9% (inactive)
Cc1cc2ncn(-c3ccc(S(=O)(=O)N4CCCC4)cn3)c2cc1C	35.2% (inactive)
COC(=O)c1cc(Cl)cc(Cl)c1O	-95.7% (inactive)
COc1ccc(-c2nn(-c3ccccc3)cc2/C=C\C(=O)N(C)C)cc1	-4.25% (inactive)
N=C1N=C(N)C(Cc2ccccc2)S1 (stereo not given)	84.2% (active)
Oc1cc2c(cc1O)CN(C(=S)NCCc1ccc(Cl)cc1)CCC2	100% (active)
NC1=NC(=O)C(Cc2cccc(Cl)c2)S1 (stereo not given)	0.55% (inactive)
Cc1[nH]c(=O)[nH]c(=O)c1NC(=O)CSc1nc2c(C)cccc2cc1C#N	-1.15% (inactive)
CC(C)n1nc(C(N)=O)c2ccccc2c1=O	14.1% (inactive)
O=C1C=CC(=O)N1Cc1ccc(Cl)cc1	71.7% (active)
N#C/C(=N\Nc1ccccc1)C(=O)C1CC1	97% (active)
O=C1C=CC(=O)N1c1ccc(N2CCCCC2)cc1	99.7% (active)
CC(=O)NC(c1ccccc1)c1ccc2cccnc2c1O (stereo not given)	-4.35% (inactive)
O=C(CSc1nnc(-c2ccncc2)n1-c1ccccc1)Nc1ccccc1	0.45% (inactive)
CCOc1ccc2[nH]c(=S)sc2c1	81.3% (active)
CCCc1cc(=O)[nH]c(SCc2ccc(C#N)cc2)n1	-3.9% (inactive)
CCc1ccccc1NC(=O)CSc1nc2c(c(=O)[nH]1)CCC2	9.6% (inactive)

SMILES	inhibition
COc1ccccc1Nc1nc2c(S(=O)(=O)c3c(C)cc(C)cc3C)nnn2c2ccccc12	3.35% (inactive)
COc1cc(Br)c(CC(=O)N2CCOCC2)cc1OC	-8.25% (inactive)
CSC(=S)Nc1ccc(C)cc1	-4.35% (inactive)
COc1ccccc1C(=O)CSc1cccc[n+]1[O-]	-9.25% (inactive)
O=C(CCC(=O)N1CCCCc2ccccc21)NC1CCCC1	-4.6% (inactive)
O=C(C1=Cc2sc3c(c2CS1)CCCC3)N1CCCC1	98.8% (active)
S=C(Cc1ccccc1)N1CCCCC1	29.6% (inactive)
COCCNc1oc(COc2ccc(Br)cc2)nc1C#N	-15% (inactive)
CCn1c(O)c(/C=N/N=C2/C(=O)N(C)c3ccccc32)c(=O)n(CC)c1=S	7.05% (inactive)
CC1(C)Oc2ccccc2C2CC(c3ccccc3)=NN21 (stereo not given)	10.8% (inactive)
O=C(CNCc1ccc2c(c1)OCO2)NCc1ccc2c(c1)OCO2	7.9% (inactive)
COc1ccc(-c2nc3sc(-c4ccc(OC)cc4)nc3s2)cc1	84.3% (active)
COc1ccc(-c2nnc(SCC(=O)NC3CCCc4ccccc43)o2)cc1OC (stereo not given)	-3.65% (inactive)
CCOC(=O)Cc1n[nH]c(=S)n1C1CCCC1	13.4% (inactive)
CCOc1ccc(OCCBr)cc1	-5.55% (inactive)
CCn1c(=O)cc(SCC(=O)NC2CCCCC2)c2ccccc21	-8.85% (inactive)
N#C/C(=C\c1cc2ccccc2nc1N1CCOCC1)C(=O)Nc1ccc2c(c1)OCCO2	12% (inactive)
CCCN(CC1CC1)Cn1c(=S)sc2ccccc21	65.8% (active)
COc1ccc(CC(=O)Nc2ccccc2)cc1	-14.4% (inactive)
COc1cc(NS(=O)(=O)c2cc(C)c(Cl)cc2C)c(C(=O)O)cc1OC	-26.2% (inactive)
Cc1ccccc1NC(=O)CSC(=O)c1ccccc1	75% (active)
CCOC(=O)CSc1ccccn1	81.9% (active)

SMILES	inhibition
CCOC(=O)c1c(N)sc2c1CC(C)(C)OC2	64.8% (inactive)
COC(=O)c1cccc(NC(=O)CCCN2C(=O)c3ccccc3C2=O)c1	-11.5% (inactive)
Cc1nc(Cc2nnc(SC/C(O)=C(\C#N)c3nc4ccccc4[nH]3)o2)cs1	25.6% (inactive)
Oc1c(C(Nc2ccccn2)c2cccnc2)ccc2cccnc12 (stereo not given)	28.4% (inactive)
Cc1ccc(NC(=S)Nc2ccc(C)cc2)cc1	56.7% (active)
Oc1ccc(CNc2ccccc2O)cc1	92% (active)
O=C(O)C1CCC(CNCc2cccc(Br)c2)CC1 (stereo not given)	-9.65% (inactive)
O=C(NC1=NCCS1)c1ccccn1	-4.65% (inactive)
O=C1CCN(C(=S)NCCc2ccccc2)CC1	14.8% (inactive)
CCCc1cc2c(cc1N)OCO2	13.3% (inactive)
N#CSc1ccc(N2CCCCC2)cc1	21.2% (inactive)
COc1ccc(OC)c(NC(=O)CC(Cc2ccccc2OC)C(=O)O)c1 (stereo not given)	2.1% (inactive)
CNCC(=O)Nc1ccc(OC)cc1	-7.3% (inactive)
Cc1onc(-c2ccccc2)c1C(=O)Sc1ccc(C(F)(F)F)cn1	94.8% (active)
O=C(O)C1=Cc2sc3c(c2CS1)CCCC3	95.4% (inactive)
CCCCSC1=NC(C)(C)Nc2ccccc21	-13.3% (inactive)
O=C(CCn1c(=O)oc2ccccc21)Sc1ccc(C(F)(F)F)cc1	70.7% (active)
C/C(=N/NC(=O)CCc1ccccc1)C1CC1	-4.85% (inactive)
O=C(c1ccco1)N1CCN(C(=O)c2cnn(-c3ccccc3)c2-n2cccc2)CC1	-6.6% (inactive)
N/C(COc1ccccc1)=N\O	-4.9% (inactive)
COc1ccc(-n2c(SCC(=O)c3ccc4c(c3)NC(=O)CO4)nc3ccccc3c2=O)cc1OC	-1.55% (inactive)
O=c1cc(-c2ccccc2)sc2ccc(Cl)cc12	-0.1% (inactive)
